The record followed here is PubChem BioAssay AID1645851 (National Center for Advancing Translational Sciences (NCATS), 2021).

Screen size: about 140,000 compounds; about 1,200 (0.86%) were called active. Rule as the data show it: active = activity change below about -25%; inactive = the rest. Shown is part of a subset that was picked to be rich in actives.
% is scaled to controls: 0 for no effect and ±100 for the full control effect.

Chain of Inositol hexakisphosphate kinase 1 (Homo sapiens) (Q92551 whole entry, looked up): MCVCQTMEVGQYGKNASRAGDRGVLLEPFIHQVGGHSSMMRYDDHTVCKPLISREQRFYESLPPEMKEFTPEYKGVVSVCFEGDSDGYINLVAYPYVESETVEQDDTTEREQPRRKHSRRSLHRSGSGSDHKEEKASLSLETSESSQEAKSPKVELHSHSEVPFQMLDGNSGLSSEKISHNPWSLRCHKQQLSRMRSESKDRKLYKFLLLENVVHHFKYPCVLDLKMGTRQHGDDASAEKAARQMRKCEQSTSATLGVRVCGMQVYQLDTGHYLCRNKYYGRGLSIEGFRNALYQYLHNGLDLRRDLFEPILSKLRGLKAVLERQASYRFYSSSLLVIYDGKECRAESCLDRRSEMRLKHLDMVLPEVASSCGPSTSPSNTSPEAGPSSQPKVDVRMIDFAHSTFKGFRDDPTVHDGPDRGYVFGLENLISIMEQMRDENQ

This test addresses Inositol hexakisphosphate kinase 1 (Homo sapiens) (UniProt Q92551). The test is described as follows: Primary qHTS assay for small molecule inhibitors of Inositol hexaphosphate kinase 1 (IP6K1). Also: series mostly up to about 58 µM. To be noted: ADP-Glo luminescence, 2 h, active compounds read low. The text has this: Assay Provider: Huijun Wei, M.S., Ph.D. School of Medicine, Johns Hopkins University, Baltimore, MD Inositol hexakisphosphate kinases (IP6Ks) catalyze pyrophosphorylation of inositol hexakisphosphate (IP6) into inositol 5-diphospho-1,2,3,4,6-pentakisphosphate (IP7), which is involved in numerous areas of cell physiology including glucose homeostasis, blood coagulation and neurological development. Inhibition of IP6Ks may be effective for the treatment of Type II diabetes, thrombosis, and psychiatric disorders. We performed a quantitative high throughput screen (qHTS) of 158,410 compounds for IP6K1 inhibitors using ankinase activity ADP-Glo Max assay. […] Medicinal chemistry SAR efforts in three chemical series identified potent IP6K1 inhibitors, which were further validated in an orthogonal LC-MS IP7 analysis.
PROTOCOL TABLE SEQUENCE No. (e.g., 1, 2, 3, etc.); […] (e.g., Cells, Incubation, Reagent, etc.); VALUE and DESCRIPTION. 1. Reagent, 3 uL of 1.3 mM ATP and 130 uM IP6 mixture in assay buffer was dispensed to a white, 1536-well assay plate. 2. Compound, 23 nL of compounds of the top two doses (57.5 uM and 19.1 uM final concentration) of the libraries were dispensed into the mixture using the Kalypsis pintool. 3. Reagent, 1 uL of 2.4 uM IP6K1 was dispensed to the assay plates. 4. Incubation, 2 hr incubation at room temperature. 5. Reagent, 2 uL of ADP-Glo reagent was added to the wells. 6. Incubation, 1 hr incubation at room temperature. 7. Reagent, 4 uL or ADP-Glo substate was added to the wells. 8. Incubation, 45 min incubation at room temperature. 9. Detection, luminescence signal was detected using the ViewLux microplate imager (PerkinElmer).
For orientation: qHTS replaces the single test concentration by a dilution series.
Regarding `CO[C@]12CC[C@@]3(C[C@@H]1[C@](C)(O)C(C)(C)C)[C@@H]1Cc4ccc(O)c5c4[C@@]3(CCN1CC1CC1)[C@H]2O5`, the activity change is 0.147% (inactive).

Regarding `Oc1ccc2c3c1O[C@H]1c4[nH]c5c(N=C=S)cccc5c4C[C@@]4(O)[C@@H](C2)N(CC2CC2)CC[C@]314`, the activity change was -97.1% (active).

On to `C/C=C(\C)C(O)C(C)/C=C(C)/C=C/C/C(C)=C/Cc1nc(OC)c(OC)c(O[C@@H]2O[C@@H](C)[C@H](O)[C@@H](O)[C@H]2O)c1C` (stereo not given in full), for which the activity change was -8.45% (inactive).

On to `NC(=O)[C@@H](CC1CC1)[C@@H](CCC(F)(F)F)C(=O)N[C@H]1N=C(c2ccccc2)c2cccc(F)c2NC1=O`, for which the activity change was 10.6% (inactive).

Take `C[C@@H]1C[C@@H](O)[C@]2(O)O[C@@H]3C[C@@]4(C=O)C(CC[C@@H]5C4CC[C@]4(C)[C@@H](C6=CC(=O)OC6)CC[C@]54O)C[C@H]3O[C@@H]2O1` (stereo not given in full): the activity change is 17.6% (inactive).
